RGS8-Gao reg: modulates binding of RGS8 to human Galphao. P09471. multiplexed bead flow cytometry; actives lie on both sides. response (percent of control binding), % at 10 µM. 220,000 tested, 0.34% active. AID 1423; in the data active = response below about 60% or above about 140%; inactive = in between;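 also: Galphao activated as the GDP aluminium fluoride complex binding bead-coupled RGS8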
Target sequence (P09471 whole entry, looked up): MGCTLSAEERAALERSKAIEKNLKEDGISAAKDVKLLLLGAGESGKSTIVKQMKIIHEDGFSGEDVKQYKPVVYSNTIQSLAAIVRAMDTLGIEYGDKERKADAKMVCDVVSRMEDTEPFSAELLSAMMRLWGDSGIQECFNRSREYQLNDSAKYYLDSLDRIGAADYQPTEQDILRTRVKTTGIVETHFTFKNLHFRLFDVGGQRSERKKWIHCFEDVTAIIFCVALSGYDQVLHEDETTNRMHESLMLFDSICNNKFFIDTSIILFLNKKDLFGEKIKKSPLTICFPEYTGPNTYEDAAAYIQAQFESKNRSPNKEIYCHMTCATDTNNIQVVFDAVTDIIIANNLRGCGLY
GSH fluor: compound fluoresces at 488/530 nm on GSH beads; AID 1776; 190,000 tested, 0.25% active; fluorescence (KMESF) at 10 µM; GSH beads flow cytometry, compound fluorescence 488/530 nm; stronger effect = higher value; in the data active = fluorescence above about 89;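 also: glutathione beads carrying GST-tagged Bcl family fusion proteins plus one bare bead set; values are compound well signal with DMSO vehicle wells as background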
RGS16-Gao: modulates binding between human RGS16 and Galphao | bead-based flow cytometry RGS16-Galphao binding, fluorescence; actives lie on both sides | binding response (% of control), % at 10 µM | AID 1441 | 220,000 tested, 0.38% active | O15492+P09471;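 also: Galphao activated by GDP with aluminum fluoride before binding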
RGS4-Gao reg: human RGS4-Galphao interaction regulation | P09471 | Multiplexed bead flow cytometry, RGS4-Galphao binding; actives lie on both sides | binding response (% of control), % at 10 µM | 220,000 tested, 0.33% active | AID 1415; in the data active = binding response below about 49% or above about 150%; inactive = in between;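 also: fluorescent Galphao activated with aluminum fluoride binding bead-coupled RGS4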
Avidin bead fluor: avidin bead compound fluorescence profile. Avidin beads, compound fluorescence 488/530 nm, flow cytometry; stronger effect = higher value. fluorescence (KMESF) at 10 µM. 220,000 tested, 0.38% active; in the data active = fluorescence above about 47
RGS7-Gao: regulators of human RGS7-Galphao interaction; P09471; Multiplexed bead flow cytometry, RGS7-Galphao binding; actives lie on both sides; 220,000 tested, 0.35% active; AID 1439; binding response (% of control), % at 10 µM; in the data active = binding response below about 49% or above about 150%; inconclusive = no clear call, values can overlap the other calls; inactive = in between;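 also: fluorescent Galphao held in activated GDP-AlF4 state binding bead-coupled RGS7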
RGS-Gao: regulators of human RGS4-Galphao interaction | shares compounds with RGS16-Gao | multiplexed bead flow cytometry, RGS–Galpha-o binding | RGS4–Galpha-o binding response, % at 10 µM | 1,600 tested, 99% active | AID 1504;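 also: fluorescently labeled Galpha-o bound to GDP with aluminium fluoride binding biotinylated RGS beads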
Biotin-avidin: biotin-avidin bead binding disruption counter-screen; shares compounds with RGS16-Gao; streptavidin beads, fluorescein-biotin binding, flow cytometry; 1,700 tested, under 10 active; inhibition, % at 10 µM;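 active = inhibition above 50%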;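 also: median green fluorescence of gated singlet beads compared with DMSO control wells; 0% = DMSO wells and 100% = complete loss of bead fluorescence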
RGS8-Gao confirm: confirmation of regulators of human RGS8-Galphao interaction; shares compounds with RGS16-Gao; bead-based flow cytometry RGS8-Galphao binding, fluorescence; actives lie on both sides; binding response (% of control), % at 10 µM; 1,700 tested, 3% active; in the data active = binding response below about 72% or above about 130%; inactive = in between;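 also: Galphao activated as GDP AlF4 complex before binding bead RGS8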
RGS7-Gao single: confirmation of regulators of human RGS7-Galphao interaction. shares compounds with RGS16-Gao. bead-based flow cytometry RGS7-Galphao binding; actives lie on both sides. response (percent of control binding), % at 10 µM. 1,700 tested, 7.8% active. AID 1837; in the data active = response below about 75% or above about 130%; inactive = in between;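 also: fluorescent Galphao activated with GDP and aluminum fluoride binding bead-coupled RGS7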
RGS16-Gao single: confirmation of regulators of human RGS16-Galphao interaction; shares compounds with RGS16-Gao; bead-based flow cytometry, RGS16-Galphao binding; actives lie on both sides; response (% of control binding), % at 10 µM; 1,700 tested, 4% active; AID 1838; in the data active = response below about 74% or above about 130%; inactive = in between;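 also: Galphao activated as the GDP aluminium fluoride complex binding bead-coupled RGS16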
RGS4-Gao single: confirmation of regulators of human RGS4-Galphao interaction; binding response (% of control), % at 10 µM; shares compounds with RGS16-Gao; AID 1840; 1,700 tested, 4% active; RGS4-Galphao binding, multiplexed bead flow cytometry; actives lie on both sides; in the data active = binding response below about 74% or above about 130%; inactive = in between
RGS19-Gao conf: confirmation of regulators of human RGS19-Galphao interaction | 1,700 tested, 5% active | AID 1841 | bead-based flow cytometry RGS19-Galphao binding; actives lie on both sides | response (percent of control binding), % at 10 µM | shares compounds with RGS16-Gao; in the data active = response below about 50% or above about 160%; inactive = in between;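 also: 100% = no compound control and 0% = blank background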
Target sequence (P09471 whole entry, looked up): as above
Target sequence (P49795 whole entry, looked up): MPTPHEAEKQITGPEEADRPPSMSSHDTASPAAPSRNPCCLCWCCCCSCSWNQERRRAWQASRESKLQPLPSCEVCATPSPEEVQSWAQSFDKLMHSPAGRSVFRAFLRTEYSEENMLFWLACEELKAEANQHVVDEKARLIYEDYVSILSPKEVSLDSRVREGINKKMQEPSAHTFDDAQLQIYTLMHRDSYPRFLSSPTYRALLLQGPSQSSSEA
* marks the source's active call; other numbers are inactive results; u = inconclusive; x = no result shown; [ ] = remark or other dose. This is a sample that favours compounds with a hit; in the whole collection about 1.2% have one here. Unless noted, no rule for the calls is given here.

SMILES | RGS8-Gao reg | GSH fluor | RGS16-Gao | RGS4-Gao reg | Avidin bead fluor | RGS7-Gao | RGS-Gao | Biotin-avidin | RGS8-Gao confirm | RGS7-Gao single | RGS16-Gao single | RGS4-Gao single | RGS19-Gao conf
CCN(CC)C(=O)C[n+]1cccc(/C=N/O)c1 | 103 | 8 | 112 | 101 | 4 | 97 | x | x | x | x | x | x | x
CSc1nc(-c2ccccc2)nn1S(=O)(=O)c1ccccc1 | 104 | 19 | 199*[activator] | 173*[activator] | 96* | 171*[activator] | x | -2 | 104 | 105 | 104 | 103 | 103
O=C(OCc1cccc2ccccc12)c1ccc2c(=O)[nH]c(CN3CCOCC3)nc2c1 | -2.4* | 32 | -114* | -138* | -6 | -54* | x | 2 | 98 | 98 | 101 | 101 | 96
CC(C)C1Oc2cc3oc(=O)ccc3cc2C1=O (stereo not given) | 57* | 23 | 5.7* | 56 | 4 | 50 | 56* | -1 | 107 | 105 | 106 | 103 | 98
CC(C)CN(CC(C)C)C(=O)CCCC(=O)N(CC(C)C)CC(C)C | 101 | 11 | 103 | 99 | 6 | 101 | x | x | x | x | x | x | x
COc1ccc(/C=N/n2cnn(Cc3ccccc3Cl)c2=S)cc1 | 15* | 10 | 12* | 23* | 0 | u | x | -2 | 102 | 107 | 101 | 103 | 98
C/C(=N/OC(=O)C1CC1)c1cc(-c2ccc(Cl)cc2)no1 | 99 | 10 | 98 | 101 | 4 | 98 | x | x | x | x | x | x | x
O=C(c1cc([N+](=O)[O-])ccc1N1CCOCC1)N1CCCC1 | 65 | 9 | 16* | 84 | 1 | 86 | 84* | -2 | 101 | 98 | 98 | 102 | 97
CC(Sc1nc(-c2ccco2)nc2c1c(=O)n(C)c(=O)n2C)C(=O)O (stereo not given) | 100 | x | 103 | 98 | 5 | u | x | x | x | x | x | x | x
OCCC1CN(Cc2ccc(Oc3ncccn3)cc2)CCN1C1CCCCC1 (stereo not given) | 48* | x | 88 | 147 | 159* | u | 147* | -1 | 102 | 100 | 102 | 100 | 97
Cn1nc(Oc2nc(N3CCOCC3)nc(N3CCOCC3)n2)ccc1=O | 12* | 10 | -35 | -23* | -1 | -4.9* | x | 0 | 101 | 95 | 99 | 98 | 94
CCN(CC)CCC(=O)NN | 100 | 17 | 99 | 100 | 9 | 99 | x | x | x | x | x | x | x
CN(Cc1ccc(F)cc1)C(=O)c1ccc2c(c1)NC(=O)CS2 | 99 | 24 | 104 | 116 | 65* | 171*[activator] | 116* | 2 | 100 | 97 | 98 | 99 | 94
O=C1C2CCCN2C(c2ccc(Br)cc2)N1c1ccc(F)cc1 (stereo not given) | 105 | 26 | 106 | 101 | 7 | 96 | x | x | x | x | x | x | x
Cc1ccc(N(C(=O)Nc2ccccc2)C2=NCCC2)cc1 | 72 | x | 54 | 44* | 1 | u | x | -1 | 98 | 47* | 80 | 57* | 84
Cn1c(=O)n(C)c2cc(S(=O)(=O)NCc3ccco3)ccc21 | 101 | 23 | 114 | 117 | 176* | 204*[activator] | 117* | 2 | 104 | 102 | 103 | 102 | 110
CCOC1CC(C)(C)NC(=S)N1 (stereo not given) | 100 | 7 | 108 | 107 | 3 | 103 | x | x | x | x | x | x | x
NC1=NC(=O)C2(COC(c3cccnc3)OC2)S1 (stereo not given) | 102 | 8 | 100 | 101 | 24 | 98 | x | x | x | x | x | x | x
O=C1/C(=C\c2ccc(-c3ccccc3[N+](=O)[O-])o2)C(c2ccccc2)=NN1c1ccccc1 | 14* | 65 | -1.8* | -5.8* | -3 | 7.8* | x | -5 | 100 | 86 | 98 | 95 | 86
O=C1Nc2ccccc2N(O)N1c1cc(-c2ccc(Cl)cc2)[nH]n1 | 105 | 8 | 112 | 100 | 21 | 101 | x | x | x | x | x | x | x
COC(=O)C1CSC(C(=O)OC)N1C(=O)CN1CCN(c2ccc(OC)cc2)CC1 (stereo not given) | 100 | 10 | 101 | 102 | 12 | u | x | x | x | x | x | x | x
O=C(CCCOc1ccc(Cl)cc1Cl)Nc1ccncc1 | x | 40 | x | x | x | x | x | 0 | 104 | 96 | 106 | 101 | 99
Cc1ccc(CN(c2ccc(C(=O)Nc3cccnc3)cc2)S(C)(=O)=O)cc1 | 32* | 10 | 4.8* | -2.8* | 4 | 16* | x | -3 | 101 | 104 | 103 | 102 | 103
CCc1nc(C)ccc1OC(=O)C12CC3CC(CC(C3)C1)C2 | 99 | 11 | 101 | 101 | 21 | 100 | x | x | x | x | x | x | x
COc1cccc(/C=N/NC(=O)c2ccccc2)c1OS(=O)(=O)c1ccccc1 | 75 | 7 | 25* | 91 | 9 | 89 | 91* | -1 | 101 | 100 | 97 | 100 | 100
CC(C)CCOc1cccc(OCC(=O)O)c1 | 130 | 63 | 352*[activator] | 422*[activator] | 84* | 375*[activator] | x | 4 | 97 | 72* | 87 | 85 | 58
NS(=O)(=O)c1cccc(NC(=O)Cc2ccc(Cl)c(Cl)c2)c1 | 148*[activator] | 14 | 150 | 156*[activator] | 12 | 167*[activator] | x | 1 | 101 | 97 | 101 | 100 | 87
O=C(C1CCN(S(=O)(=O)c2cccc3cccnc23)CC1)N1CCN(C2CCCCC2)CC1 | 102 | 14 | 102 | 102 | 27 | 105 | x | x | x | x | x | x | x
O=C(NCc1ccccc1Cl)NCc1ccccc1Cl | 62 | x | 46 | 43* | 2 | u | x | -1 | 103 | 103 | 107 | 99 | 109

Screening data deposited in PubChem by NMMLSC.
